Holding throughout (experiment): qHTS profiling for inhibitors of Plasmodium falciparum proliferation (AID 504749); further: nearly all actives have a fitted effect of over 60% in size
Holding throughout (conditions): P. falciparum in erythrocytes, SYBR Green DNA, 72 h; series mostly up to 28.7 µM

One experiment has as its system CP266. The method in brief:
(§1)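 Parasite proliferation within erythrocytes, 72 h exposure. Endpoint: SYBR Green I fluorescence after overnight lysis at room temperature. Controls: 0.29 uM artemisinin, DMSO.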

Another experiment has as its system CP286. The method in brief: as §1
The test system of another experiment is CP305. The gist of the method:
as §1

The next experiment deals with CP315. The gist of the method:
as §1

The subject of another experiment is CP329. The gist of the method:
as §1

The next experiment relates to CP268. The gist of the method: as §1
The subject of a further experiment is CP269. The gist of the method:
as §1

A further experiment relates to CP291. The gist of the method: as §1
The subject of a further experiment is CP297. The gist of the method:
as §1

The next experiment deals with CP325. The method in brief:
as §1

This is an account of results in PubChem BioAssay (NCATS).

Results filed as inconclusive are left out. Calls of active or inactive are those of the source. The call rests on the fitted dose curve; in most records, active means well fitted inhibition curve with a large enough effect; inconclusive means small, poorly fitted or top-dose-only effect; inactive means flat fitted curve, though single readings scatter. Where a SMILES comes first, the peptide text is derived from it. Bridges are numbered along the chain shown (N, C = ends). [ ]: non-standard residue; d: D form. hArg = N=C(N)NCCCC[C@H](N)C(=O)O; Mpa = O=C(O)CCS
Potency means the concentration at half of the fitted maximal effect.

As to `Cc1cc(OI)c(C(C)C)cc1-c1cc(C(C)C)c(OI)cc1C`, the compound was called inactive in the experiment on CP266, in the experiment on CP315 and in the experiment on CP329. Moreover, the Potency result in the experiment with CP286 and in the experiment with CP305 was “inactive” each time.

Take `COc1ccc2cc(CCC(C)=O)ccc2c1`: the Potency entry in the experiment on CP268, in the experiment with CP286 and in the experiment on CP305 was “inactive” throughout. For the same compound, the call in the experiment on CP269, with CP291, in the experiment on CP297, in the experiment with CP315, in the experiment on CP325 and in the experiment on CP329 was inactive.

As for `O=C(Cn1ccnc1[N+](=O)[O-])NCCO`, the result with CP266, in the experiment on CP269, in the experiment on CP291, with CP315, in the experiment with CP325 and in the experiment on CP329 was inactive. The Potency result with CP268, in the experiment with CP286 and with CP305 was “inactive” each time.

With `COc1ccc(C(=O)NCc2ccc(OCCN(C)C)cc2)cc1OC`, the compound was classed as inactive in the experiment with CP266, with CP269, in the experiment with CP297, in the experiment on CP315, in the experiment with CP325 and with CP329. Further, the Potency entry in the experiment on CP268, with CP286 and in the experiment on CP305 was “inactive” each time.

As for `O=C(c1ccccc1)C(O)c1ccccc1` (stereo not given), the result with CP266, in the experiment on CP269, in the experiment with CP297, in the experiment on CP315, in the experiment on CP325 and in the experiment on CP329 was inactive. The Potency entry in the experiment with CP268, in the experiment with CP286 and in the experiment with CP305 was “inactive” throughout.

For `Cn1c([N+](=O)[O-])cnc1COC(N)=O`, the result in the experiment on CP266, in the experiment with CP269, with CP291, in the experiment on CP297, in the experiment on CP315 and in the experiment with CP325 was inactive. In addition, the compound was called inactive in the experiment with CP329. The Potency entry in the experiment with CP286 and in the experiment with CP305 was “inactive” in each case.

Turning to `Cc1[nH]c(C)c(Cl)c(=O)c1Cl`, the compound was classed as inactive in the experiment with CP266, in the experiment with CP269, in the experiment on CP291, with CP297, in the experiment with CP315 and in the experiment on CP325. In addition, the Potency entry in the experiment with CP268 and with CP305 was “inactive” each time.

On to `CCCCCCCC(=O)OCC(COC(=O)CCCCCCC)OC(=O)CCCCCCC`, for which the Potency result with CP268, with CP286 and in the experiment with CP305 was “inactive” throughout. Also, the result in the experiment with CP269, in the experiment on CP291, in the experiment on CP297, in the experiment with CP315, in the experiment with CP325 and in the experiment on CP329 was inactive.

Consider `O=C1C(c2[nH]c3ccccc3c2O)=Nc2ccccc21`, for which the result in the experiment on CP266, in the experiment on CP269, in the experiment with CP315 and in the experiment with CP329 was inactive. The Potency entry with CP286 and in the experiment on CP305 was “inactive” each time.

With `CC1CCc2cc(F)cc3c(=O)c(C(=O)O)cn1c23` (stereo not given), the outcome in the experiment with CP266, in the experiment on CP269, with CP297, in the experiment with CP315, in the experiment on CP325 and with CP329 was inactive. The Potency result in the experiment with CP268, with CP286 and in the experiment on CP305 was “inactive” in each case.

Turning to `C[C@@H]1O[C@@H](OC[C@H]2O[C@@H](Oc3c(-c4ccc(O)c(O)c4)oc4cc(O)cc(O)c4c3=O)[C@H](O)[C@@H](O)[C@@H]2O)[C@H](O)[C@H](O)[C@H]1O`, the Potency entry in the experiment on CP268, in the experiment on CP286 and with CP305 was “inactive” throughout. Besides, the call in the experiment on CP269, in the experiment with CP291, in the experiment with CP297, in the experiment on CP315, in the experiment on CP325 and in the experiment with CP329 was inactive.

Consider `Cc1c(NC(C)C)c(=O)n(-c2ccccc2)n1C`, for which the Potency result in the experiment on CP268, in the experiment with CP286 and in the experiment on CP305 was “inactive” in each case. For the same compound, the compound was classed as inactive in the experiment with CP269, with CP291, in the experiment with CP297, in the experiment with CP315, in the experiment with CP325 and in the experiment with CP329.

Consider `Cc1c(N(C)C)c(=O)n(-c2ccccc2)n1C`, for which the compound was classed as inactive in the experiment on CP266, with CP269, in the experiment with CP297, in the experiment on CP315, in the experiment on CP325 and in the experiment on CP329. Besides, the Potency entry in the experiment with CP268, with CP286 and in the experiment on CP305 was “inactive” in each case.

On to `Nc1c2c(nc3c1CCC3)CCCC2`, for which the Potency in the experiment with CP286 is 11200 nM (active); with CP305, 15100 nM (active).

On to `CC(C)c1cc2c(cc1S(=O)(=O)O)[C@@]1(C)CCC[C@@](C)(C(=O)O)[C@@H]1CC2`, for which the outcome in the experiment with CP266, in the experiment with CP291, in the experiment on CP297, in the experiment with CP315, in the experiment with CP325 and with CP329 was inactive. Also, the Potency entry with CP268, in the experiment on CP286 and in the experiment on CP305 was “inactive” in each case.

`CCCCCCCCCCC(CO)CCCCCCCC` (stereo not given): the call in the experiment with CP266, with CP291, in the experiment on CP297, in the experiment with CP315, in the experiment on CP325 and with CP329 was inactive. Also, the Potency entry with CP268 and in the experiment with CP286 was “inactive” throughout.

Take `CCCCCCCCCCOc1cc2c(=O)c(C(=O)OCC)c[nH]c2cc1OCC`: the Potency was 2.4 nM (active) in the experiment with CP268, 3.5 nM (active) in the experiment with CP286 and 2.1 nM (active) in the experiment with CP305. The compound was classed as inactive with CP315.

As to `NC(=O)[C@@H]1CSSCCC(=O)N[C@@H](CCCCN=C(N)N)C(=O)NCC(=O)N[C@@H](CC(=O)O)C(=O)N[C@@H](Cc2c[nH]c3ccccc23)C(=O)N2CCC[C@H]2C(=O)N1` ([Mpa][hArg]GDWPC-NH2; disulfide 1-7), the Potency result in the experiment with CP268, with CP286 and with CP305 was “inactive” throughout. Further, the compound was classed as inactive in the experiment on CP269, in the experiment with CP291, with CP297, in the experiment on CP315, with CP325 and in the experiment with CP329.

As for `CN1CCCN=C1COC(=O)C(O)(c1ccccc1)C1CCCCC1` (stereo not given), the compound was called inactive in the experiment with CP266, in the experiment with CP269, with CP297, in the experiment with CP315, in the experiment with CP325 and in the experiment with CP329. Further, the Potency entry in the experiment on CP268, in the experiment with CP286 and in the experiment on CP305 was “inactive” each time.

In the case of `Cc1c(C)c2c(c(C)c1OC(=O)c1cccnc1)CC[C@@](C)(CCC[C@H](C)CCC[C@H](C)CCCC(C)C)O2`, the Potency entry with CP268, in the experiment on CP286 and with CP305 was “inactive” each time. In addition, the call in the experiment with CP269, in the experiment with CP291, with CP297, in the experiment on CP315, with CP325 and in the experiment with CP329 was inactive.

Consider `C[C@H]1COc2c(C3(N)CC3)c(F)cc3c(=O)c(C(=O)O)cn1c23`, for which the compound was classed as inactive in the experiment on CP266, in the experiment with CP269, in the experiment on CP315, in the experiment on CP325 and in the experiment with CP329. Moreover, the Potency result in the experiment with CP286 and in the experiment with CP305 was “inactive” each time.

In the case of `CN(C/C=C/C#CC(C)(C)C)Cc1cccc2ccccc12`, the compound was called inactive in the experiment on CP266, in the experiment on CP269, with CP291, in the experiment on CP297, with CP315 and in the experiment with CP325. Further, the result with CP329 was inactive. Further, the Potency result in the experiment with CP268 and in the experiment on CP305 was “inactive” throughout.

With `CCCCCCCCCCCCCCCCN`, the Potency entry in the experiment on CP268, in the experiment with CP286 and in the experiment with CP305 was “inactive” in each case. In addition, the compound was classed as inactive with CP269, with CP291, with CP297, in the experiment with CP315, in the experiment on CP325 and in the experiment with CP329.

As to `O=C(OOC(=O)c1ccccc1)c1ccccc1`, the result with CP266, with CP269, with CP291, in the experiment with CP315, in the experiment on CP325 and in the experiment on CP329 was inactive. Moreover, the Potency entry in the experiment with CP268, with CP286 and with CP305 was “inactive” throughout.

Regarding `COC(=O)c1ccc(O)cc1`, the Potency result with CP268, with CP286 and in the experiment with CP305 was “inactive” in each case. Besides, the result with CP269, in the experiment on CP291, in the experiment with CP297, in the experiment on CP325 and in the experiment on CP329 was inactive.

For `O=C1c2ccccc2C(=O)C1c1ccc(Br)cc1`, the result in the experiment on CP266, in the experiment on CP291, with CP297, in the experiment on CP325 and in the experiment with CP329 was inactive. Further, the Potency entry in the experiment on CP268 and in the experiment on CP305 was “inactive” in each case.

As for `CN/C(=C\[N+](=O)[O-])NCCSCc1csc(CN(C)C)n1`, the Potency entry with CP268, with CP286 and with CP305 was “inactive” throughout. Further, the compound was classed as inactive in the experiment on CP269, with CP291, in the experiment on CP297, in the experiment on CP315, in the experiment on CP325 and in the experiment with CP329.

For `CC(CN(C)C)C(C)(O)Cc1ccc(Cl)cc1` (stereo not given), the call with CP266, in the experiment on CP269 and in the experiment with CP315 was inactive.
